Data on 47 molecules can be found in paper PMC4336329 (PLoS ONE, 2015).

In all, about 310,000 compounds went through this assay and about 14,000 (4.5%) showed an effect of 50% or more. Effects have a minus sign here. What follows is part of a selection rich in strong results, with near analogues and random picks from the rest.
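Note: peak tail current of the secondary pulse compared with the same well before compound.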

human ether-à-go-go-related gene (hERG) potassium channel, sequence (Q12809 whole entry, looked up): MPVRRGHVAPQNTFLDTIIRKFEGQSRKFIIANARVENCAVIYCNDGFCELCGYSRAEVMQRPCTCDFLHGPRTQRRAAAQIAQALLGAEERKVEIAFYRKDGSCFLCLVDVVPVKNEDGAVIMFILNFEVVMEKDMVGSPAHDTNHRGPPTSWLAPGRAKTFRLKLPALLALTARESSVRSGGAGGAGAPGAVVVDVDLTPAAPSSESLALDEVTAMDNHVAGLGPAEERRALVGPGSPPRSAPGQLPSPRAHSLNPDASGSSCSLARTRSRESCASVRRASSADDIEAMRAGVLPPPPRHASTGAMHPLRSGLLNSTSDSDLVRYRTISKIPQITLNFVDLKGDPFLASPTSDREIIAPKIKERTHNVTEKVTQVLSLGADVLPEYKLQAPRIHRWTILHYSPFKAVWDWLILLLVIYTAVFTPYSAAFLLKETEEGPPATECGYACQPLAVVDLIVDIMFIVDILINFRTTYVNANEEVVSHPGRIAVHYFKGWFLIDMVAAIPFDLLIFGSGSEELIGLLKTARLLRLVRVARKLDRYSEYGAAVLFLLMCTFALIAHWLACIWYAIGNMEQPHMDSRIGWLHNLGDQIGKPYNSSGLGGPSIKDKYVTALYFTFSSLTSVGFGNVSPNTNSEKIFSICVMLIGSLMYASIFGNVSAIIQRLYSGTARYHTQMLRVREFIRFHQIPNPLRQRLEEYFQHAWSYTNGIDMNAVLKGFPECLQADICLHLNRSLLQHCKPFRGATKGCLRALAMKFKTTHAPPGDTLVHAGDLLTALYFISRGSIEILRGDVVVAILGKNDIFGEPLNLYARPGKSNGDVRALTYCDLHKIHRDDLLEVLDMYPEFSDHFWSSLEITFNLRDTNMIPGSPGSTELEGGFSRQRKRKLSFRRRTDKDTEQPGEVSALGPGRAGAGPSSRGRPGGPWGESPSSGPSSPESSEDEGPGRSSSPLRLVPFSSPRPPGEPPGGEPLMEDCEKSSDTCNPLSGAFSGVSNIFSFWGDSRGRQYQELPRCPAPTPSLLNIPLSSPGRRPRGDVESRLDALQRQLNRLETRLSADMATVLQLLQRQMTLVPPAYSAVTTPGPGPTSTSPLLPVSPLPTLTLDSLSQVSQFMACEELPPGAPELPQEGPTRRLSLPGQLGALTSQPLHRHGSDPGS

The test concerns the target human ether-à-go-go-related gene (hERG) potassium channel (human, UniProt Q12809). Kind of test: primary screen, population patch clamp on CHO cells stably expressing hERG; higher = less effect of the substance.
As to `O=c1c2cc(NC(=S)NCc3cccnc3)ccc2nc2n1CCCCC2`, the “hERG current change (%, negative = inhibition) at 10uM” value was found to be -10.1%. In the case of `CCN(CC(=O)NCc1ccc(F)cc1)C(=O)CN1CCN(c2ccccc2OC)CC1`, the “hERG current change (%, negative = inhibition) at 10uM” value is on record as -61.4%. On to `CCCc1nc2ccc(NC(=O)c3cccs3)cc2c(=O)n1Cc1ccccc1Cl`, for which the “hERG current change (%, negative = inhibition) at 10uM” value is listed as 1.8%. As for `CCN1C(=O)c2cccc3c(S(=O)(=O)NCC4CCCO4)ccc1c23` (centres unmarked), the “hERG current change (%, negative = inhibition) at 10uM” value stood at 1.95%.

With `CN1CCN(C(=O)CCc2nc3ccccc3c(=O)[nH]2)CC1`, the “hERG current change (%, negative = inhibition) at 10uM” value was 21.9%. As for `Cc1ccc(CN2C(=O)c3ccccc3Sc3ccc(C(=O)NCCCN4CCOCC4)cc32)cc1`, the “hERG current change (%, negative = inhibition) at 10uM” value turned out to be -2.12%. Consider `CCOC(=O)CSc1nc2sc3c(c2c(=O)n1-c1ccc(OC)cc1)CCN(C)C3`, for which the “hERG current change (%, negative = inhibition) at 10uM” value was -5.76%.

Consider `O=C(CN1C(=O)C2CCCCC2C1=O)Nc1ccc(OC(F)F)c(Cl)c1` (centres unmarked), for which the “hERG current change (%, negative = inhibition) at 10uM” value was found to be -2.68%. With `COc1ccc(C(CNC(=O)CSc2ccccc2F)N2CCOCC2)cc1` (centres unmarked) the figure was 10.7%. Regarding `COc1ccc(-c2[nH]ncc2CN2CCC(O)(c3ccc(Cl)cc3)CC2)cc1`, the “hERG current change (%, negative = inhibition) at 10uM” value was -71.8%. For the molecule `CC1(C)Cc2cccc(OCC(=O)N3CCN(c4ccc(F)cc4)CC3)c2O1`, the “hERG current change (%, negative = inhibition) at 10uM” value is -69.5%.

In the case of `C/C(=N/NC(N)=S)c1ccccc1[N+](=O)[O-]`, the “hERG current change (%, negative = inhibition) at 10uM” value is recorded as 7.13%. With `CC(=O)NC1C(Oc2ccccc2C)OC2COC(c3ccco3)OC2C1O` (centres unmarked), the “hERG current change (%, negative = inhibition) at 10uM” value is 3.59%. The figure for `Cc1ccc(NC(=O)CSc2nc3ccccc3c3nc(CCc4c(C)n[nH]c4C)nn23)cc1F` is -11.7%; for `O=C(CN(C(=O)c1csnn1)c1ccc(Cl)cc1)NCCc1ccccc1` it is -5.16%. On to `CCc1ccc(C(=O)C(C)OC(=O)C2COc3ccccc3O2)cc1` (centres unmarked), for which the “hERG current change (%, negative = inhibition) at 10uM” value is listed as -18.9%. For the molecule `CN(Cc1ccccc1)C(=O)COC(=O)C1CCN(S(=O)(=O)c2cccs2)CC1`, the “hERG current change (%, negative = inhibition) at 10uM” value is -53.4%.

Take `C=CCOc1ccc(C(=O)n2cc(C(=O)OC)c3ccccc32)cc1`: the “hERG current change (%, negative = inhibition) at 10uM” value is on record as 9.62%. As for `O=C(N1CCOCC1)N1CCC(c2nc(-c3ccc(S(=O)(=O)N4CCOCC4)cc3)no2)CC1`, the “hERG current change (%, negative = inhibition) at 10uM” value is recorded as -2.07%. Take `Cl.N=c1n(Cc2ccccc2)c2ccccc2n1CC(O)COc1ccccc1` (centres unmarked): the “hERG current change (%, negative = inhibition) at 10uM” value is -74.6%. Regarding `Cc1cc(Cl)ccc1C(=O)C1CCCN(C(=O)CCN2CCCO2)C1` (centres unmarked), the “hERG current change (%, negative = inhibition) at 10uM” value is -1.54%. `COc1cc(C2c3[nH]c4ccccc4c3CCN2Cc2cn(C)nc2C)ccc1F` (centres unmarked): the “hERG current change (%, negative = inhibition) at 10uM” value is on record as 1.02%.

On to `CCCCCn1c(NC(=O)c2ccco2)c(C(=O)OCC)c2nc3ccccc3nc21`, for which the “hERG current change (%, negative = inhibition) at 10uM” value is -80.4%. Take `COC(=O)N/N=C\c1ccc(-c2cc(Cl)c(Cl)cc2Cl)o1`: the “hERG current change (%, negative = inhibition) at 10uM” value is on record as -1.58%. Regarding `Cc1sc(NC(=O)/C=C/c2ccc3c(c2)OCO3)nc1-c1ccccc1`, the “hERG current change (%, negative = inhibition) at 10uM” value turned out to be 8.5%. As to `Fc1cnc(N/N=C/c2ccc(-c3ccc(Br)cc3)o2)nc1N1CCOCC1`, the “hERG current change (%, negative = inhibition) at 10uM” value was -15.8%. `COc1ccc(NC(=O)c2cc(-c3ccc(C)o3)nc3ccccc23)c(OC)c1`: the “hERG current change (%, negative = inhibition) at 10uM” value was 14.9%. On to `CNCCc1c[nH]c2ccccc12`, for which the “hERG current change (%, negative = inhibition) at 10uM” value is given as 6.05%.

As to `Cc1cccc(C(=O)NCCN2CCN(c3ccccc3)CC2)c1.Cl`, the “hERG current change (%, negative = inhibition) at 10uM” value is -37.1%. `CN(CC(O)COc1ccccc1F)C1CCCCC1.Cl` (centres unmarked): the “hERG current change (%, negative = inhibition) at 10uM” value was 2.08%. Turning to `CCOC(=O)N1CCc2c(sc3ncn(C)c(=O)c23)C1`, the “hERG current change (%, negative = inhibition) at 10uM” value is on record as 5.05%. The figure for `CC1=NNC(=O)C1C(c1cccc(O)c1)C(C#N)C#N` (centres unmarked) is 14.3%. As for `COc1ccc(NC(=O)c2ccc(-c3csc(C)n3)cc2)cc1`, the “hERG current change (%, negative = inhibition) at 10uM” value is listed as 18.5%. With `CCCCn1c(N)c(N(CCOC)C(=O)C2CCN(S(=O)(=O)c3ccc(F)cc3)CC2)c(=O)[nH]c1=O` the figure was -1.06%. Consider `Cc1cc(NC(=O)c2cc(-c3ccco3)on2)n(-c2ccccc2)n1`, for which the “hERG current change (%, negative = inhibition) at 10uM” value is listed as -0.313%. In the case of `CCC(NC(=O)COc1ccc([N+](=O)[O-])cc1)c1ccccc1` (centres unmarked), the “hERG current change (%, negative = inhibition) at 10uM” value is recorded as -50.7%. Turning to `Cc1cc(C)n2nc(C(=O)N/N=C/c3ccccc3C)nc2n1`, the “hERG current change (%, negative = inhibition) at 10uM” value is reported as 4.85%. As to `CC(=O)/C=C(\C)Nc1ccc(-c2cnc(-c3ccccc3)o2)cc1`, the “hERG current change (%, negative = inhibition) at 10uM” value is listed as -4.59%. Turning to `COc1cc2[nH]c(=O)n(Cc3ccc(C(=O)NC4CCN(Cc5ccccc5)CC4)cc3)c(=O)c2cc1OC`, the “hERG current change (%, negative = inhibition) at 10uM” value was 17.6%. With `CCC(C)C(NC(=O)C1CCC(C)CC1)C(=O)Nc1ccc(OC)cc1OC` (centres unmarked), the “hERG current change (%, negative = inhibition) at 10uM” value is -4.26%. Turning to `CCN1CCN(C(=S)c2ccc(O)cc2)CC1`, the “hERG current change (%, negative = inhibition) at 10uM” value was 11%. For the molecule `CCOC(=O)N1CCN(CCC(=O)Nc2ccc(C)cc2)CC1`, the “hERG current change (%, negative = inhibition) at 10uM” value is recorded as 4.65%. Regarding `Cc1c(NC(=S)/C=C2\N(C)c3ccccc3C2(C)C)c(=O)n(-c2ccccc2)n1C`, the “hERG current change (%, negative = inhibition) at 10uM” value is listed as 0.171%.

Take `O=[N+]([O-])c1cc(-c2nnc(Nc3ccccc3)c3ccccc23)ccc1N1CCOCC1`: the “hERG current change (%, negative = inhibition) at 10uM” value was -26.3%. Consider `CN(C)c1cc[n+](CC(=O)Nc2ccc(Cl)cc2)cc1.[Cl-]`, for which the “hERG current change (%, negative = inhibition) at 10uM” value is 7.28%.

Take `CC(=O)N1N=C(c2ccc(C)cc2)OC1c1cccnc1` (centres unmarked): the “hERG current change (%, negative = inhibition) at 10uM” value was 8.57%. On to `O=C(COc1ccccc1)NCC(=O)N1CCCCCC1`, for which the “hERG current change (%, negative = inhibition) at 10uM” value was determined as 7.21%.
